Data: PMC12864922, “TDP-43 directly inhibits mRNA accumulation in neurites through modulation of mRNA stability”
The full ranking holds about 9,900 sequences; the median of “r (bound/input frequency ratio)” is about 0.7, and the highest 2% start at about 6.5. The entries come from a sample that favours the highest values as a whole.

B1: ENSMUSG00000034801.154|Sos2|134:138;197:201;231:235 (ssRNA)
RNA: GGGAGUUCUACAGUCCGACGAUCGCUUCGAUAUCCGCAUGCUAUUGUUUGGUUUUUACAUCUAGGAGACUUAGGAAUAAUACCCACUGUUCUUAAACUCUUUGAGACCAUGUCUUAAAUGUCAGUAUUUGCUGCUGAAGACAAAAACGGAAAAUAGAAUGAAAUAAUAGAAUGCACACACAUUAUUAUUUUGUUAAAAUUAUAAACAGUUCUACAUAACCUGAUUAUAGAAGAAGGGCAACACAUCAUUAAGAUGUGCCUUUUGUUUUGCAGUCAUACGUGUUUAGCUAAUCAUUGUUUAGCUCUCUUGCGGUCGCACUAGUGUGGAAUUCUCGGGUGUCAAGG
B2: ENSMUSG00000028439.239|Fam219a|33:39;67:71;117:126;145:149 (ssRNA)
RNA: GGGAGUUCUACAGUCCGACGAUCGCUUCGAUAUCCGCAUGCUAUCACAGGAGUUUCUGCAAAAGACUAUGACAUCACACACACUGUGGUCUCACGAGGUACCUGGAGGUCAUACUGCACGGACAUGGGAAGUACGUGAAGAUUUAUUUCGGGAAAAGUGCACACACACAAGCUGUACUGGGUGUCAUCAUACCUGUUGCUUCUGCUGCUGGUCUGGUCUGAGGGAGGAAAGCUGAGGCUGUAGCUCAGUGAGAUGGUGGCUCUCCCAUGGCUGAAGACAAGUGCAAGCAGAGAGAGCCUCAGGCUCUUGCGGUCGCACUAGUGUGGAAUUCUCGGGUGUCAAGG
B3: ENSMUSG00000031028.61|Tub|157:169;187:191 (ssRNA)
RNA: GGGAGUUCUACAGUCCGACGAUCGCUUCGAUAUCCGCAUGCUAUCAGUCCCCUGCUGCAGUGGUGUUAUCACACCGGAAAGCCUCUUCACCUGGAGGUACAGAGGGAGAGGAAGCACAAGCCUGGCUGCUGUGGCUCAGCCAUCCACUCAGCCUACGAGUCAGAGACAGUGGGUGUCCCGGGAAGCAGGGGUACAGUGACACACACACAUACUACAGGGCACUCAAGCUCAUACUAGAAAAAGCUCUGGUGGUCAGCAGAAAGCACUCCCACUUCAAAAGGGCCCAUUAGGCCCAAAGGGGGUCUCUUGCGGUCGCACUAGUGUGGAAUUCUCGGGUGUCAAGG
B4: ENSMUSG00000032194.9|Kank2 (ssRNA)
RNA: GGGAGUUCUACAGUCCGACGAUCGCUUCGAUAUCCGCAUGCUAGAGUGAAUACAGGGAGGAGCCAGUGAGUCCCCCAGGACCCACCAGCCACAAGCCACGCAUCAAACCGUCCCUCCUCCAUCCCUCUGUCCCAUUCUGCCUCGGCAUUCCUCAGCCCCUGAACUUCCCUGAGGGAGCCCUGACAUCUACCAGGCUCAAGCUCCUGGAAGCCUUUCCCAGCACCCUGGGUUCAAAGCCAGAAAGCCAAGCUACAUUCUCCUCCCAGUUGGCACCAGUUGACAACGCCUUGGGUGUGGGUUUCUCUCUUGCGGUCGCACUAGUGUGGAAUUCUCGGGUGUCAAGG
B5: ENSMUSG00000061578.1396|Ksr2 (ssRNA)
RNA: GGGAGUUCUACAGUCCGACGAUCGCUUCGAUAUCCGCAUGCUAAAGUAUAUAUACCUAUAAAUGCUAUAUAUAUUAUAUAUGUGUAUAUACAUAAAGACUACUUCUUGUACAGCCCUCCACGGACCUCAGGCCCACUGUUUUCUCCAUGUCUGUCUGUACUGACUGUUGCAGAAUGAGCUGAUGUAUGAUCUUGAUUCUCCAUUUUCCUUCUGGACCACAUGUCUCUUCCUUUUCCUUUUUAGAUCUGUCUUGCUCUCUGUCUCUCUCACUCAUUGCCAACAUGUUGCUGGGAAAGAAUAUUUCUCUUGCGGUCGCACUAGUGUGGAAUUCUCGGGUGUCAAGG
B6: ENSMUSG00000043670.80|Diras1|67:72 (ssRNA)
RNA: GGGAGUUCUACAGUCCGACGAUCGCUUCGAUAUCCGCAUGCUACUGGCUAAGGAACUGCUCAUCCCAGUCAGGCCCAGAGAGGUUACCUUGCCUCUCCAUCUCUGUCCCACACACCCCAGCCAUGCCCACUGUCCCUGUCCCUCACAUUCUAUCACUGUGACCUCUGGGGAGUGCCCAUUGACCUCAUCUUCCUUCACUAAUAUCUUAUUUCUUUCACCUGAUCCUGUCCUUUCCCCGUGACCUCUGACCUGUGGCCUUCCCUGGGUCCAGAACACCCCUGUCCUCUCCUGUCUGCACACCAGCUCUUGCGGUCGCACUAGUGUGGAAUUCUCGGGUGUCAAGG
B7: ENSMUSG00000090935.729|Synj2bp (ssRNA)
RNA: GGGAGUUCUACAGUCCGACGAUCGCUUCGAUAUCCGCAUGCUAAUCAACCUCCAGUAACAUAUGUGGUUAGUAAGUGCUUCAGCUUGUGUAGCCAUUAAUAACCAAGUCAUAGGAUUGUGAAUCUAAAAUACUCCUGGGUAAAAUUUGUAUUAGAAUGGAAAAAAAAAUGAGGGUCAGAAAGGUGAGCUAACUUCAAGUUAGAUACUCCCCUCUAUUUUGGUCUCAAAUUUGUUUUAGUGUGUCCACAACAUGAAAACAUACAAAAACUAUAUUUUAAAAAUCAGUUUACUUUCAUCUUUUCUCUCUUGCGGUCGCACUAGUGUGGAAUUCUCGGGUGUCAAGG
B8: ENSMUSG00000022095.164|Fam160b2|44:48 (ssRNA)
RNA: GGGAGUUCUACAGUCCGACGAUCGCUUCGAUAUCCGCAUGCUAGGCUAGGCCGAGACACAAGCAGAUAGCUCUGGCAUUGUUCUUCCAUACUCCUCCAUGGCUGGGGCUGCUACCUCACCCGGCCUGAAUCUGUCUCAACCUGCAAGAGCACUCGGGCGGCGCCAGGCAUUACCUCACAACAGGCCUGCAGUUGUUGGCUUCCCUCCUGGGCAAGGAGGAGCAGGCCAGAGCCCCUUUUGCUUCCUUUUCCUGCCCAUGCCACCUCUCGAAGCCGGGCACAGGUUGCCAGGAGGUGACAUGAACUCUUGCGGUCGCACUAGUGUGGAAUUCUCGGGUGUCAAGG
B9: ENSMUSG00000004113.278|Cacna1b|87:91;151:155;229:260 (ssRNA)
RNA: GGGAGUUCUACAGUCCGACGAUCGCUUCGAUAUCCGCAUGCUAAAGUCAGGCCCCUGGCUUAGCACUAGAAAAAAUAAAACCUCAUGGCUGCUUUGCAAAGGGAAAACCCAUGCUCAGGAAGGUGUUCACACACCACAGAUAGCUGGGAGGCCACGAGAGAAAGGUUGCACACAGACAGGCAGGCACUCCUUGCACACGUCUCUCUGUUUUGAAACUUCUGAUGACUUCUUGGUGGCUUGUUGUCUUCUACCCCAUGUUUCUCACAGGAUCACACACACACACACACACACACACACACACACCUCUUGCGGUCGCACUAGUGUGGAAUUCUCGGGUGUCAAGG
B10: ENSMUSG00000022095.187|Fam160b2 (ssRNA)
RNA: GGGAGUUCUACAGUCCGACGAUCGCUUCGAUAUCCGCAUGCUAAGGCCUGCAGUUGUUGGCUUCCCUCCUGGGCAAGGAGGAGCAGGCCAGAGCCCCUUUUGCUUCCUUUUCCUGCCCAUGCCACCUCUCGAAGCCGGGCACAGGUUGCCAGGAGGUGACAUGAAAGAGGAGGAAACUCCAUGACCUCUACAUCCCCCGCAGUCCUCCCAGCGGGGGAGGACUUCUCUGCUGCUCCGAAGAACAUCAUGCACUCCUGUGUGUGUGUGUGAGUGUGUGUGUGUGUGUGUGUGUGUGUGUGUGUGCUCUUGCGGUCGCACUAGUGUGGAAUUCUCGGGUGUCAAGG
B11: ENSMUSG00000022095.189|Fam160b2 (ssRNA)
RNA: GGGAGUUCUACAGUCCGACGAUCGCUUCGAUAUCCGCAUGCUAGUUGGCUUCCCUCCUGGGCAAGGAGGAGCAGGCCAGAGCCCCUUUUGCUUCCUUUUCCUGCCCAUGCCACCUCUCGAAGCCGGGCACAGGUUGCCAGGAGGUGACAUGAAAGAGGAGGAAACUCCAUGACCUCUACAUCCCCCGCAGUCCUCCCAGCGGGGGAGGACUUCUCUGCUGCUCCGAAGAACAUCAUGCACUCCUGUGUGUGUGUGUGAGUGUGUGUGUGUGUGUGUGUGUGUGUGUGUGUGUAUGUGUGUGUACUCUUGCGGUCGCACUAGUGUGGAAUUCUCGGGUGUCAAGG
B12: ENSMUSG00000022095.188|Fam160b2 (ssRNA)
RNA: GGGAGUUCUACAGUCCGACGAUCGCUUCGAUAUCCGCAUGCUAGCAGUUGUUGGCUUCCCUCCUGGGCAAGGAGGAGCAGGCCAGAGCCCCUUUUGCUUCCUUUUCCUGCCCAUGCCACCUCUCGAAGCCGGGCACAGGUUGCCAGGAGGUGACAUGAAAGAGGAGGAAACUCCAUGACCUCUACAUCCCCCGCAGUCCUCCCAGCGGGGGAGGACUUCUCUGCUGCUCCGAAGAACAUCAUGCACUCCUGUGUGUGUGUGUGAGUGUGUGUGUGUGUGUGUGUGUGUGUGUGUGUGUAUGUGCUCUUGCGGUCGCACUAGUGUGGAAUUCUCGGGUGUCAAGG
B13: ENSMUSG00000061578.732|Ksr2 (ssRNA)
RNA: GGGAGUUCUACAGUCCGACGAUCGCUUCGAUAUCCGCAUGCUAGGGGUCAUUGUUCAAUCCUGUAUCAAGACCUUGGAGUUGUCUAAGGCUGUGGGUUUUAAAUACCUGCUGCAGGCCUCCCAUCUCUGGCUCUUUGUUUCCACUCUGGCCCAAGUUUGAGUCUCCAUAUGGGCCCUUCCUGUCCUCAUGCCCUGCCUGUCUUCAUUCCACCCAUCCACCCUCCUAAGGAUUGGUCUUGUUCCGAGAGUGAUCCUGGUAACGCCAAGCCUCCCUCUGCCCCUGUGUUGGCUUCUGUGACGGACCUCUUGCGGUCGCACUAGUGUGGAAUUCUCGGGUGUCAAGG

biological target: TDP-43 (Homo sapiens, UniProt Q13148 1-414); assay: RNA Bind-n-Seq with designed 260-mer pool; 25 mM Tris-HCl, 150 mM KCl, 3 mM MgCl2, BSA (printed 500 mg/mL), 20 units/mL SUPERase IN; pH not stated; 500 nM RNA pool, 1 h, 4 C; TDP-43 5, 50, 500 nM; high values mean tight binding; conditions: protein: recombinant; tags: SBP (GST cleaved off with PreScission; pGEX-GST-SBP)
In short: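 In 25 mM Tris-HCl, 150 mM KCl, 3 mM MgCl2, BSA and SUPERase IN, 500 nM of an in vitro-transcribed 260-nt 3′ UTR oligo pool was incubated for 1 h at 4 °C with SBP-tagged TDP-43 (5, 50 or 500 nM) captured on streptavidin beads. RNA remaining after washes was biotin-eluted, reverse transcribed, PCR-amplified and sequenced. Binding, R, is the bound-sample abundance of each oligo, normalized to mapped reads, divided by its abundance in input. Each duplicate used a separate, independent protein batch.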

Chain of TDP-43 (Q13148 whole entry): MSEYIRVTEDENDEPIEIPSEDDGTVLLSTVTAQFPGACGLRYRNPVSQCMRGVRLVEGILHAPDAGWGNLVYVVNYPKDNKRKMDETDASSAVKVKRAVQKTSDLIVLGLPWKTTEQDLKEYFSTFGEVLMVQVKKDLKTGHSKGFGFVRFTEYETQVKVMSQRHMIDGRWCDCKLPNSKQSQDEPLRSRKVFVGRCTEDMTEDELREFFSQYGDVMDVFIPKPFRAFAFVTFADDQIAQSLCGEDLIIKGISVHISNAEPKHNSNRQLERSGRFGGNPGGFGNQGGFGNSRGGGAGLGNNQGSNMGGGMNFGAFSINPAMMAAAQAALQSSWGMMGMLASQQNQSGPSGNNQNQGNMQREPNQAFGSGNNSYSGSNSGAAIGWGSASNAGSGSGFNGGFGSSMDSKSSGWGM

Row | Binder | binding signal
1 | B1 | 0.018 R (bound/input frequency ratio)
2 | B2 | 1.35 R (bound/input frequency ratio)
3 | B3 | 0.59 R (bound/input frequency ratio)
4 | B4 | 1.04 R (bound/input frequency ratio)
5 | B5 | 0.176 R (bound/input frequency ratio)
6 | B6 | 2.36 R (bound/input frequency ratio)
7 | B7 | 0.0597 R (bound/input frequency ratio)
8 | B8 | 0.529 R (bound/input frequency ratio)
9 | B9 | 1.82 R (bound/input frequency ratio)
10 | B10 | 6.28 R (bound/input frequency ratio)
11 | B11 | 5.45 R (bound/input frequency ratio)
12 | B12 | 7.09 R (bound/input frequency ratio)
13 | B13 | 1.54 R (bound/input frequency ratio)
